From PubChem BioAssay
Cruzain inh Det: blocks cruzain activity in presence of Triton detergent. purified cruzain, Z-FR-AMC fluorescence, 0.01% Triton. Potency, µM, inactives show max response, negative = inhibition, most hits filed as inhibitors. P25779. AID 1478. actives 0.43% (n = 200,000);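 note: plate controls were neutral wells for no effect and buffer without enzyme for full effect; nearly all actives have a fitted effect of over 40% in size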
Target sequence (P25779 123-467 limits assumed): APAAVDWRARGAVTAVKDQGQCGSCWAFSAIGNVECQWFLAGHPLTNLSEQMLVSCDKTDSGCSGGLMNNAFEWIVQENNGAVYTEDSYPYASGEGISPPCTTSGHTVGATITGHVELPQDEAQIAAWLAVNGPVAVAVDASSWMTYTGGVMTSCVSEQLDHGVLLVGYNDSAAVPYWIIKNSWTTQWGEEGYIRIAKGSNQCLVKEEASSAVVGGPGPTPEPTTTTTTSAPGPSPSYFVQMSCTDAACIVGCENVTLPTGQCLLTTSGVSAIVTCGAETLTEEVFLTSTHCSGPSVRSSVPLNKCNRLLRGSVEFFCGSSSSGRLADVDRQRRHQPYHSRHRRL
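Detergent-containing run (0.01% Triton X-100) in acetate buffer pH 5.5 with 5 mM DTT: enzyme at 1.5 nM final, 15 min compound preincubation at room temperature, then 2 uM Z-FR-AMC substrate. Activity taken as 60 s fluorescence increase at 360/450 nm.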
Cruzain noTriton: cruzain (T. cruzi) inhibition without detergent | P25779 | purified cruzain, Z-FR-AMC fluorescence, no detergent | Potency, µM, without a hit: max response, negative = inhibition, actives largely listed as inhibitors | actives 2.3% (n = 200,000) | AID 1476;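 note: plate controls were enzyme without inhibitor for no effect and buffer without enzyme for full effect; nearly all actives have a fitted effect of over 40% in size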
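Purified cruzain at 1.5 nM, pre-incubated 15 min with compound at room temperature in 100 mM sodium acetate pH 5.5, 5 mM DTT, 0.00005% Triton X-100. Reaction started with 2 uM Z-FR-AMC; AMC fluorescence increase over 60 s gives rate.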
* hit, by the source's call; u = inconclusive. The list is not random: actives were taken first. Their share in the collection is about 2.4%. Calls come from the whole dose curve; as a rule, active = well fitted curve in the direction sought with a large enough effect; inconclusive = small, poorly fitted or top-dose-only effect, or another doubt; inactive = no such curve, though single readings can be large; an effect the other way counts as inactive or inconclusive. Potency is the fitted concentration of half-maximal effect.

SMILES | Cruzain inh Det | Cruzain noTriton
Cc1ccc(C)c(N2CCN(C(=O)Cn3cnc4sc(C)c(S(=O)(=O)N5CCN(c6ncccn6)CC5)c4c3=O)CC2)c1 | -4% | u
CCc1ccc(Cn2c(CNS(=O)(=O)c3ccc(F)c(Cl)c3)nc3cccnc32)cc1 | -2% | -13%
CC(C(=O)Nc1cc([N+](=O)[O-])ccc1Cl)N1CCN(c2ccccc2)CC1 (stereo not drawn) | -2% | 1%
COc1ccc2ccccc2c1C1CC(=O)N2CN(C3CCCCC3)CSC2=C1C#N (stereo not drawn) | -15% | u
Cc1cccc(C)c1NC(=O)C1CCCN1S(=O)(=O)c1cccc2nsnc12 (stereo not drawn) | 1% | -10%
Cc1ccc(Cl)cc1NC(=O)c1ccc2nc(CCc3ccccc3)oc2c1 | -2% | 2%
CCOC(=O)CSc1nnc([C@H](Cc2ccccc2)NC(=O)OC(C)(C)C)o1 | -4% | -10%
COc1ccc(S(=O)(=O)N(C)CC(=O)Nc2ccc3c(c2)OCO3)cc1 | -1% | -10%
O=C(Nc1ccc(Cl)cc1)c1ccc2c(c1)N(Cc1ccccc1)CCS2 | -11% | 32µM*
Cc1ccc(C(=O)N/C(=C\c2ccc(Cl)cc2)C(=O)NC2CCCCC2)cc1 | -1% | 4%
CCOc1ccc(Br)cc1S(=O)(=O)Nc1ccc(C(=O)Nc2ccccc2OC)cc1 | -5% | 16µM*
CCCCNC(=O)CCC1N=C2c3ccccc3N=C(SCC(=O)NCCc3ccc(OC)c(OC)c3)N2C1=O (stereo not drawn) | 0% | 7%
CCCOc1ccc(/C=C/C(=O)Nc2ccc([N+](=O)[O-])cc2C)cc1OC | 8% | 6%
O=[N+]([O-])c1cccc(/C=N\N2CCN(c3ccc(Cl)cc3)CC2)c1 | -2% | 25µM*
Cc1ccc(C(=O)Oc2oc(-c3ccco3)nc2C=Nc2ccccc2)cc1 | 10µM* | 13µM*
Oc1ccc(NCc2ccc(OCc3ccccc3)cc2)cc1 | -16% | -15%
CC[C@H]1C2=C3C(CC[C@H]4C(OCc5ccc(F)cc5C(F)(F)F)OC[C@](C)([C@@H]34)N(C(=O)OC(C)(C)C)C2)C(COC(C)=O)C1COC(C)=O (stereo partly drawn) | -5% | u
O=C(N/N=C/C=C/c1ccccc1)c1ccccc1Br | -3% | 0%
CCSc1nnc(NC(=O)c2ccccn2)s1 | -7% | 9%
CCc1cccc(NC(=O)Cn2c(C(=O)OC)cc3sc(Cl)cc32)c1 | 0% | 11%
Cc1ccccc1C(=O)Nc1ccc(C(=O)NNC(=O)CCCOc2ccc(Cl)cc2Cl)cc1 | 3% | 10µM*
O=[N+]([O-])c1ccc(OC/C=C2\Oc3ccc([N+](=O)[O-])cc3C2N2CCOCC2)cc1 (stereo not drawn) | -9% | -2%
Cc1c(Cc2ccccc2)sc(N)c1C(N)=O | -6% | u
CCOc1ccccc1Nc1sc(C(=O)c2ccccc2)c(N)c1C(=O)Nc1ccccc1 | -2% | u
O=C(N/N=C/c1ccc(OC(=O)c2cccs2)cc1)c1cccc(F)c1 | -22% | 20µM*
SMILES | Cruzain inh Det | Cruzain noTriton
CCNC(=O)CN1C(=O)NC2(CCCCCC2)C1=O | 5% | 5%
Cc1ccc(CN2CCSc3ccc(C(=O)NCc4ccc(OC(C)C)cc4)cc32)cc1 | -5% | 3%
NC(=O)CSc1nnc(-c2cc(-c3cccs3)nc3ccccc23)o1 | -10% | -18%
NC(=O)c1cnccn1 | 2% | 6%
CCCS(=O)(=O)c1ncc(Cl)c(C(=O)N2CCN(c3ccc(OC)cc3)CC2)n1 | -5% | 1%
C[C@H](CN(C)C)C(O)(c1ccccc1)c1ccccc1 | 5% | 3%
Cc1cnc(CNc2cc(-c3ccccc3CN(C)C)ncn2)cn1 | -5% | -2%
Cc1nc(-c2ccccn2)sc1C(=O)Nc1ccc(Cl)c(Cl)c1 | -3% | 13%
O=C(CCN1CCc2ccccc21)c1ccc2c(c1)OCCO2 | -2% | 7.9µM*
COC(=O)c1ccc(Cl)cc1NC(=O)N(C)CCc1c(C)nn(C)c1C | -1% | -4%
CCOc1ccc(/C=N/NC(=O)Cc2csc(Nc3cccc(C(F)(F)F)c3)n2)c(OCC)c1 | 4% | u
Cc1cccc(NC(=O)/C=C/c2ccc([N+](=O)[O-])s2)c1 | -4% | u
CC1CCc2sc(C(=O)Nc3nnc(SCc4ccc(F)cc4)s3)cc2C1 (stereo not drawn) | -10% | 10µM*
CCOC(=O)c1sc(-n2[nH]c(C)cc2=O)nc1C | u | 12%
CCOc1ccccc1NC(=O)c1c(NCc2ccc(C)o2)sc2c1CCCCC2 | -7% | -12%
O=C(Nc1cccc(Br)c1)c1cc(S(=O)(=O)N2CCCCC2)c[nH]1 | 1% | u
Cc1cccc(N=C2NN=C(c3ccc4c(c3)OCCO4)CS2)c1 | -7% | 16µM*
CCC1CCc2c(sc(NC(=O)CSc3nc(-c4ccco4)cc(C(F)(F)F)n3)c2C#N)C1 (stereo not drawn) | 4% | 1.3µM*
Cc1c(Cc2ccccc2)sc(NC(=O)/C=C/c2cccc3ccccc23)c1C(N)=O | -5% | 5µM*
O=C(Cn1cnc2sc(-c3ccccc3)cc2c1=O)NCc1ccccc1 | 1% | 16µM*
O=C(CSc1nc(O)cc(=O)n1-c1ccccc1)Nc1ccc2c3c(cccc13)CC2 | 25µM* | u
CC1C(=O)OC2O[C@]3(C)CC[C@H]4C(C)CCC1[C@]24OO3 (stereo partly drawn) | 0% | -6%
Cc1cc(C)cc(C(=O)Oc2coc(CSc3nnc(NC(=O)C4CC4)s3)cc2=O)c1 | -4% | 3%
O=C(CCn1ccc2cc(S(=O)(=O)N3CCCC3)ccc21)NCc1cccc(Br)c1 | -5% | -4%
CC(C)c1ccc(Nc2cc(C(=O)NCc3cccs3)c3ccccc3n2)cc1 | -3% | 10µM*
SMILES | Cruzain inh Det | Cruzain noTriton
CCOc1ccc(NC(=O)c2cc3c(s2)-c2ccccc2OC3)cc1 | -5% | -26%
N#Cc1c(NC(=O)CSc2nc(-c3ccccc3)cc(C(F)(F)F)n2)sc2c1CCC2 | -9% | u
CCc1cccc(C)c1NC(=O)CSc1nc2ccc(N3C(=O)c4ccccc4C3=O)cc2s1 | 5% | u
O=C(Nc1ccc(O)c(-c2nc3ccccc3o2)c1)C1(c2ccc(Cl)cc2)CCCC1 | 7% | 5µM*
Cc1cc(/C=C2\SC(=S)N(Cc3ccco3)C2=O)c(C)n1-c1ccccc1 | -4% | 10µM*
COC(=O)[C@@H]1C[C@H]1[C@@H](N)c1ccccc1 | -2% | -3%
CC(=O)Nc1ccc2nc(NC(=O)CS(=O)(=O)c3ccc(C)cc3)sc2c1 | -4% | -21%
CCOc1ccc(NS(=O)(=O)c2ccc3[nH]cc(C(=O)NCCc4ccccc4)c(=O)c3c2)cc1 | -2% | 14%
CCc1ccc(NC(=O)Cn2c(=O)n(Cc3nc(-c4ccccc4)no3)c(=O)c3cc4c(cc32)OCO4)cc1 | -2% | 16µM*
CC(=O)NC(=S)Nc1ccc(-c2nc3ccc(C)cc3s2)cc1 | -1% | 6.3µM*
CCN(C(=O)c1cc(S(=O)(=O)N2CCCCC2)c[nH]1)c1ccc(OC)cc1 | -2% | 1%
Cc1cc(C)cc(OCC(=O)Nc2ccc(N3CCN(S(C)(=O)=O)CC3)cc2)c1 | -1% | 16µM*
COc1cccc(Nc2ncc3nc(-c4cccs4)c(=O)n(-c4ccccc4)c3n2)c1 | 1% | 6.3µM*
Oc1cc(O)c2c(c1)O[C@H](c1ccc(O)c(O)c1)[C@@H](O)C2 | 2% | 16%
C(=N\Nc1nc(-c2ccccc2)cs1)/c1cccs1 | -6% | 25µM*
